CtBP-E1A blk: inhibitors of CtBP/E1A interaction; AlphaScreen GST-E1A/His-CtBP binding, 1536-well; stronger effect = lower value; activity change, % (test concentration not listed); actives 0.49% (n = 340,000); AID 651724; in the data active = activity change below about -65%; inconclusive = mostly about -30% to -63%; note: % is set by controls: 0 for no effect and ±100 for the full control effect
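In 5 uL wells, 23 nL compound meets equimolar GST-E1A and His-CtBP (5X stock 125 nM each) for 2 h, 37 °C. Beads (5X, 50 ug/mL) then 1 h, 37 °C, dark.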
MBNL1-CUG inh: blocks human MBNL1 binding to CUG repeat RNA; TR-FRET MBNL1-His/biotin-(CUG)12 binding, 665/545 ratio; Q9NR56; AID 2675; Potency, µM (titrated, usually from 57.5 µM), for the others: top-dose activity change, negative = inhibition, usual class: inhibitors; actives 0.036% (n = 280,000); active = well fitted inhibition curve with a large enough effect in the signal ratio, with a control signal flat, not every such curve was filed as active; inconclusive = small, poorly fitted or top-dose-only effect, or effect the other way, or a change in a side signal; inactive = no such curve, though single readings can be large or run the other way; the % refers to the signal ratio; note: potency is the fitted concentration of half-maximal effect; % is set by controls: 0 for no effect and ±100 for the full control effect
Target sequence (Q9NR56 whole entry, looked up): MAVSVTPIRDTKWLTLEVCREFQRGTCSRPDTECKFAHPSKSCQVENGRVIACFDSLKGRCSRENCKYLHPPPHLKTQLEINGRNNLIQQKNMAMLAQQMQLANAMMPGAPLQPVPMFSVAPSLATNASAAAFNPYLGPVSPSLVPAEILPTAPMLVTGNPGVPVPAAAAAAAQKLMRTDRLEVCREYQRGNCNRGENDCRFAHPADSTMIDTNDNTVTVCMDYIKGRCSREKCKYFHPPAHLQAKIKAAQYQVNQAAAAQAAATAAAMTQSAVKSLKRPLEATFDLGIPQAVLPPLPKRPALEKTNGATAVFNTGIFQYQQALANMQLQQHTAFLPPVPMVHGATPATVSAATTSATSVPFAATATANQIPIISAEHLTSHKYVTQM
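His-tagged MBNL1 binding to biotinylated (CUG)12 RNA was measured by TR-FRET using terbium anti-His antibody (0.055 ng/ul final) and streptavidin-XL665 (5 nM final). Compounds were titrated 92 nM to 58 uM; 60 min at room temperature.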
L3MBTL1 inh: L3MBTL1 (human) inhibition; AlphaScreen L3MBTL1–H3K9me1 peptide binding; Potency, µM (doses to about 57.1 µM), inactives show at the top dose activity, negative = inhibition, hits mostly inhibitors; actives 0.66% (n = 230,000); AID 485360; Q9Y468; note: potency is the fitted concentration of half-maximal effect; % is set by controls: 0 for no effect and ±100 for the full control effect; nearly all actives have a fitted effect of over 60% in size
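First, the protein-peptide complex forms for 30 min at room temperature (L3MBTL1 50 nM, biotinylated H3K9me1 peptide 75 nM). Next, compounds are pin-transferred and incubated 30 min. Finally, AlphaScreen beads are added and read after 30 min.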
Eya2 phos inh: inhibitors of human Eya2 phosphatase activity | recombinant Eya2, OMFP fluorescence dephosphorylation (OMFP is methylfluorescein phosphate) | Potency, µM (highest dose often 76.9 µM), without a hit: top-dose activity, negative = inhibition, usual class: inhibitors | actives 0.006% (n = 330,000) | AID 488837; note: potency is the fitted concentration of half-maximal effect; % is set by controls: 0 for no effect and ±100 for the full control effect
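Eya2 protein (added as 0.2 uM solution) was preincubated with compound for 10 min at ambient temperature in 50 mM HEPES pH 7.5, 50 mM NaCl, 5 uM MgCl2, 0.05% BSA, 1 mM DTT. OMFP (added at 50 uM) then reacted 10 min; fluorescence read at 485/525 nm.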
Six1-Eya2 blk: Six1/Eya2 interaction inhibition; Q15475+O00167; AlphaScreen GST-Six1/His-Eya2 binding, biochemical; stronger effect = lower value; activity change, % (test concentration not listed); actives 0.56% (n = 360,000); in the data active = activity change below about -65%; inconclusive = mostly about -30% to -63%; note: % is set by controls: 0 for no effect and ±100 for the full control effect
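Homogeneous AlphaScreen proximity assay pairing GST-Six1 with His-tagged Eya2 (added as 5X mix: 250 nM and 500 nM) in 50 mM Tris pH 8.0, 300 mM NaCl, 1 mM TCEP. Glutathione donor and nickel acceptor beads; 1 h, 37 °C, dark.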
CBFb-RUNX1 inh: blocks binding between human CBF-beta and RUNX1; Q01196+Q13951; AlphaScreen CBFb-His/RUNX1-biotin binding, biochemical; Potency, µM (top dose mostly 59.8 µM), for inactives: top-dose activity, negative = inhibition, actives largely listed as inhibitors; 230,000 tested, under 10 active; note: % of control where 0% means no effect
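CBF-beta (His) and RUNX1 (biotin), 30 nM each; 20 min preassociation; + compound, 15 min; + beads 50 ng each (Ni, streptavidin), 90 min; RT; AlphaScreen read.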
* = called active by the depositor; ? = inconclusive; . = not tested or not shown; [ ] = remark or other dose. Sampled rows, rich in hits. Any-hit rate of the full collection: about 0.89%. Unless noted, calls come from the whole dose curve; as a rule, active = well fitted curve in the direction sought with a large enough effect; inconclusive = small, poorly fitted or top-dose-only effect, or another doubt; inactive = no such curve, though single readings can be large; an effect the other way counts as inactive or inconclusive.

SMILES | CtBP-E1A blk | MBNL1-CUG inh | L3MBTL1 inh | Eya2 phos inh | Six1-Eya2 blk | CBFb-RUNX1 inh
COc1ccc(-c2nc(CSCC(=O)NCCCN3CCCC3=O)c(C)o2)cc1OC | 4 | -4% | . | 10% | 2 | .
COC(=O)C1=C(C(=O)OC)[C@@H]2N(C)c3ccccc3[C@@]23C[C@@H](C(=O)OC)N(S(=O)(=O)c2ccc(C#N)cc2)C3=N1 | . | . | . | . | . | 15%[13.1 µM]
Cc1cc(C)cc(-c2nnc(SCC(=O)Nc3cc(C)on3)o2)c1 | -65* | . | -1% | 25% | ? | .
Cc1ccccc1C(=O)NNC(=S)NC(=O)c1ccccc1 | -3 | 2% | 10% | 7% | -4 | 10%
c1coc(CNc2nc(-c3cccs3)cs2)c1 | -8 | . | 28µM* | 4% | -10 | ?
Oc1c(Cl)cc(Cl)cc1/C=N/NC(=S)NC1CC2C=CC1C2 (stereo not drawn) | -82* | -27% | 32µM* | 2% | ? | -25%
CCOC(=O)c1ccc(N2N=C(C)/C(=C/C=C/c3ccco3)C2=O)cc1 | 5 | 1% | 32µM* | -1% | -1 | ?
CC(=O)NC(c1cccs1)c1cc([N+](=O)[O-])c2cccnc2c1O (stereo not drawn) | -87* | ? | 10µM* | 0% | -89* | -60%
O=C(/C=C/c1ccncc1)c1cc(Cl)ccc1O | 3 | -3% | -24% | 4% | -6 | -19%
O=C1NC(c2ccc(Br)cc2)Nc2sc3c(c21)CCC3 (stereo not drawn) | 5 | 6% | -15% | -16% | -9 | -9%
CC1CCCN(C(C(=O)NC2CCCCC2)c2cc3c(cc2[N+](=O)[O-])OCO3)C1 (stereo not drawn) | -6 | . | 11µM* | 2% | -8 | -4%
COc1cccc(-c2nc(NCc3cccnc3)c3ccccc3n2)c1O | 6 | 3% | . | 8% | -6 | .
O=C(COC(=O)c1ccccc1)Nc1ncc([N+](=O)[O-])s1 | -3 | . | 3.5µM* | 8% | ? | .
O=C(O)C1Nc2c(C(F)(F)F)ccc(Cl)c2C2C=CCC12 (stereo not drawn) | . | 0% | . | 10% | -5 | .
O=C(O)c1cc(Cl)n[nH]c1=O | 0 | . | . | . | 9 | .
Cc1cc(N/N=C/c2ccc(O)cc2)nc(NS(=O)(=O)c2ccccc2)n1 | ? | -19% | 32µM* | 5% | -73* | -28%
COc1cc(/C=C2\SC(=Nc3ccc(O)cc3)NC2=O)cc(OC)c1OC | -6 | 0% | . | -6% | -11 | 6%
O=C(N/N=C\c1cccc([N+](=O)[O-])c1O)C1COc2ccccc2O1 (stereo not drawn) | -96* | ? | -15% | -7% | -88* | .
COc1cc([N+](=O)[O-])cc(/C=N\NC(=O)C2COc3ccccc3O2)c1O (stereo not drawn) | . | . | ? | 5% | -89* | .
CCOc1ccc(S(=O)(=O)NC(C)C)cc1C(N)=O | . | -3% | -10% | 7% | 14 | 0%
CCOCCCNS(=O)(=O)c1ccc(NC(=O)Cc2c(F)cccc2Cl)cc1 | 6 | -1% | -4% | -6% | 0 | 11%
CC1CCCC(C)N1C(=O)Cn1nnc(-c2ccc([N+](=O)[O-])cc2)n1 (stereo not drawn) | 0 | ? | 4% | 10% | 0 | .
Nc1c(N2CCOCC2)cc(Cl)c2nonc12 | ? | ? | -2% | -1% | -4 | 1%
S=c1[nH]nc(-c2ccc(Cl)cc2)n1/N=C/c1cccs1 | -2 | 5% | 1% | -3% | -10 | 3%
Nc1ccc(N=Nc2ccccc2)c(N)n1 | ? | ? | -11% | -5% | -29 | ?
SMILES | CtBP-E1A blk | MBNL1-CUG inh | L3MBTL1 inh | Eya2 phos inh | Six1-Eya2 blk | CBFb-RUNX1 inh
O=C1c2c(-c3ccc(Br)cc3)noc2CCN1Cc1cn(Cc2cccnc2)nn1 | -2 | . | . | . | -6 | .
Cc1ccc(NC(=S)N2CCCC(c3nc4ccccc4[nH]3)C2)cc1 (stereo not drawn) | . | 2% | -4% | -28% | -1 | -18%
Cc1nnc(N/N=C/c2c(Cl)cccc2Cl)n1N | 3 | 7% | -15% | 9% | 12 | 0%
Cc1ccccc1/C=N/n1c(-c2ccccn2)n[nH]c1=S | -2 | 1% | 22µM* | 1% | -90* | .
CN1/C(=C\C(=S)NC(=O)c2cccc(Br)c2)C(C)(C)c2ccccc21 | -70* | 70% | -11% | -5% | -73* | .
COc1cccc(-c2nnc3n2N=C(c2ccc(OC)cc2OC)CS3)c1 | . | . | . | . | . | -19%
COC(=O)c1sc2cc(C(F)(F)F)cnc2c1-c1cccnc1 | -15 | 24% | 1% | -19% | -72* | 9%
C/C(=N\NC(=O)Cc1ccc(Cl)cc1)c1cccc(NC(=O)c2cccnc2)c1 | -8 | -2% | . | -2% | -2 | .
O=C(NN1C(=O)/C(=C/c2cccs2)SC1=S)c1ccncc1 | -72* | ? | -13% | 10% | -70* | -12%
C[C@@H]1CN([C@H](C)CO)C(=O)c2cc(C#CC(C)(C)O)cnc2O[C@@H]1CN(C)C(=O)C1CC1 | 5 | . | . | . | -2 | .
O=C1c2cccc(Cl)c2C(=O)c2c1cccc2N1CCCC1 | -90* | . | . | . | -91* | .
Cc1c(Br)c(=O)oc2c(Br)c(O)ccc12 | 2 | 36% | -29% | 5% | 2 | ?
COc1cc(OC)c2cc(C(=O)N/N=C/c3cccc(OC)c3O)[nH]c2c1 | -76* | 0% | -2% | 3% | ? | -7%
COc1cccc(/C=N/Nc2nn3cnnc3c3ccccc23)c1O | -91* | 12% | -3% | 12% | -87* | -3%
CC(=NNc1nc2ccccc2s1)c1ccncn1 | -78* | . | . | . | ? | .
CCC(=O)NC(c1cccs1)c1cc(Br)c2cccnc2c1O (stereo not drawn) | . | . | 20% | 3% | . | .
